Records with an inconclusive call do not appear. The source made the active and inactive calls. Unless noted, calls come from the whole dose curve; as a rule, active = well fitted curve in the direction sought with a large enough effect in the repeat runs; inconclusive = weak or mixed curves; inactive = no such curve, though single readings can be large; an effect the other way counts as inactive or inconclusive.
Key:
[1] = qHTS assay for small molecule agonists of the p53 signaling pathway (AID 651631; calls by dose curve; note: nearly all actives have a fitted effect of over 15% in size)
Summary of the method: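 We treat p53RE-bla HCT-116 cells with compounds for 16 h at 37 °C, add LiveBLAzer B/G FRET substrate for 2 h at room temperature, and measure fluorescence intensity.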

[2] = qHTS assay for small molecules that induce genotoxicity in human embryonic kidney cells expressing luciferase-tagged ATAD5 (AID 651632); note: nearly all actives have a fitted effect of over 15% in size
Summary of the method: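 HEK293T cells carrying a luciferase reporter tagged to ATAD5 were exposed to compound or DMSO vehicle for 16 hr at 37C, 5% CO2. Amplite was added, and after 30 min at room temperature luciferase activity was read as a marker of ATAD5 induction.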

[3] = qHTS assay for small molecule agonists of the p53 signaling pathway - cell viability (AID 651633; calls by dose curve;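 note: p53RE-bla HCT reporter cells with a stable beta-lactamase p53 reporter; series mostly up to about 83 µM; nearly all actives have a fitted effect of over 30% in size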)
Summary of the method: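 Viability counter-read: CellTiter-Glo luminescence (30 min, room temperature) in the same p53RE-bla plates. These plates had been exposed to compounds for 16 h at 37 C.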

[4] = qHTS assay for small molecules that induce genotoxicity in human embryonic kidney cells expressing luciferase-tagged ATAD5 - cell viability (AID 651634; calls by dose curve; note: nearly all actives have a fitted effect of over 25% in size)
Summary of the method: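 HEK293T cells expressing luciferase-tagged ATAD5 were exposed to compound or DMSO for 15.5 hr at 37C, 5% CO2. Viability was then read as live-cell protease activity by CellTiter-Fluor fluorescence after 30 min at 37C.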

[5] = qHTS assay for small molecule disruptors of the mitochondrial membrane potential - cell viability (AID 720634; calls by dose curve;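 note: human HepG2 liver cancer cells; series mostly up to about 83 µM; nearly all actives have a fitted effect of over 20% in size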)
Summary of the method: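 HepG2 cells seeded overnight at 37 C, then exposed to compound or DMSO for 1 hr at 37 C, 5% CO2. m-MPI dye added, then CellTiter-Glo for 30 min at room temperature; viability read as ATP luminescence.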

[6] = qHTS assay for small molecule disruptors of the mitochondrial membrane potential (AID 720635)
Summary of the method: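 Mitochondrial membrane potential tracked with Mito-MPS dye, red aggregates (ex 540/em 590 nm) against green monomers (ex 490/em 535 nm). Compound treatment 1 hr at 37C, dye 30 min in HepG2.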

[7] = qHTS assay to test for compound auto fluorescence at 590 nm (red) in HepG2 cells (AID 720674)
Summary of the method: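 Red autofluorescence (Ex/Em 540/590 nm, Rose Bengal sodium equivalents) was measured in HepG2 cells, 2,000 per well in MEM plus 10% FBS, plated overnight at 37 C. Readings were taken 1 hr after adding 23 nL compound or DMSO, at 37 C and 5% CO2.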

[8] = qHTS assay to test for compound auto fluorescence at 535 nm (green) in HepG2 cells (AID 720675)
[9] = qHTS assay to test for compound auto fluorescence at 460 nm (blue) in HEK293 cells (AID 720678)
Summary of the method: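 HEK293 cells (2,000/well, medium with 10% dialyzed FBS) attached 4-5 hr, then exposed to compound overnight at 37C, 5% CO2. Blue fluorescence read at 405/460 nm, with triamterene as reference fluorophore.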

[10] = qHTS assay to test for compound auto fluorescence at 590 nm (red) in HEK293 cells (AID 720679)
Summary of the method: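 HEK293 cells (2,000/well, 10% dialyzed FBS) attached 4-5 hr, then dosed with compound or DMSO and incubated overnight at 37C, 5% CO2. Red fluorescence read at 540/590 nm, Rose Bengal sodium as reference fluorophore.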

[11] = qHTS assay to test for compound auto fluorescence at 535 nm (green) in HEK293 cells (AID 720680)
[12] = qHTS assay to test for compound auto fluorescence at 460 nm (blue) in HEK293 cell free culture (AID 720681)
Summary of the method: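 Blue fluorescence (Ex 405/Em 460 nm, triamterene-equivalent) was read immediately after pin transfer of compound or DMSO into medium (DMEM, 10% FBS) without cells.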

[13] = qHTS assay to test for compound auto fluorescence at 535 nm (green) in HEK293 cell free culture (AID 720682)
Summary of the method: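 Green-channel intensity (Ex/Em 485/535 nm) was recorded from compound-treated wells containing only DMEM with 10% FBS. Fluorescein provided the equivalency standard.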

[14] = qHTS assay to test for compound auto fluorescence at 590 nm (red) in HEK293 cell free culture (AID 720683)
Summary of the method: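 Red-channel autofluorescence of compounds in culture medium (DMEM, 10% FBS), no cells, measured at 540/590 nm. Rose Bengal sodium is the reference fluorophore for equivalence.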

[15] = qHTS assay to test for compound auto fluorescence at 590 nm (red) in HepG2 cell free culture (AID 720684)
Summary of the method: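 Steps: dispense MEM/10% FBS medium, no cells; pin compound or DMSO vehicle; read red channel, Ex/Em 540/590 nm. Output given as Rose Bengal sodium equivalents.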

[16] = qHTS assay to test for compound auto fluorescence at 460 nm (blue) in HepG2 cell free culture (AID 720685)
Summary of the method: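 Compound (23 nL) or DMSO pinned into cell-free MEM with 10% FBS; blue fluorescence read at 405/460 nm excitation/emission, expressed as auto-fluorescence equivalency to triamterene.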

[17] = qHTS assay to test for compound auto fluorescence at 535 nm (green) in HepG2 cell free culture (AID 720686)
[18] = qHTS assay to test for compound auto fluorescence at 460 nm (blue) in HepG2 cells (AID 720687)
Summary of the method: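 Blue-channel autofluorescence (Ex/Em 405/460 nm, triamterene-equivalent) was measured after 1 hr compound exposure at 37 C, 5% CO2. Cells were HepG2, plated overnight at 37 C in MEM plus 10% FBS.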

[19] = target: Glucocorticoid receptor (Homo sapiens) (UniProt P04150); test: qHTS assay to identify small molecule agonists of the glucocorticoid receptor (GR) signaling pathway (AID 720691; active = well fitted activation curve with a large enough effect in the signal ratio in the repeat runs, not every such curve was filed as active; the % refers to the signal ratio)
Chain of Glucocorticoid receptor (Homo sapiens) (P04150 whole entry, looked up): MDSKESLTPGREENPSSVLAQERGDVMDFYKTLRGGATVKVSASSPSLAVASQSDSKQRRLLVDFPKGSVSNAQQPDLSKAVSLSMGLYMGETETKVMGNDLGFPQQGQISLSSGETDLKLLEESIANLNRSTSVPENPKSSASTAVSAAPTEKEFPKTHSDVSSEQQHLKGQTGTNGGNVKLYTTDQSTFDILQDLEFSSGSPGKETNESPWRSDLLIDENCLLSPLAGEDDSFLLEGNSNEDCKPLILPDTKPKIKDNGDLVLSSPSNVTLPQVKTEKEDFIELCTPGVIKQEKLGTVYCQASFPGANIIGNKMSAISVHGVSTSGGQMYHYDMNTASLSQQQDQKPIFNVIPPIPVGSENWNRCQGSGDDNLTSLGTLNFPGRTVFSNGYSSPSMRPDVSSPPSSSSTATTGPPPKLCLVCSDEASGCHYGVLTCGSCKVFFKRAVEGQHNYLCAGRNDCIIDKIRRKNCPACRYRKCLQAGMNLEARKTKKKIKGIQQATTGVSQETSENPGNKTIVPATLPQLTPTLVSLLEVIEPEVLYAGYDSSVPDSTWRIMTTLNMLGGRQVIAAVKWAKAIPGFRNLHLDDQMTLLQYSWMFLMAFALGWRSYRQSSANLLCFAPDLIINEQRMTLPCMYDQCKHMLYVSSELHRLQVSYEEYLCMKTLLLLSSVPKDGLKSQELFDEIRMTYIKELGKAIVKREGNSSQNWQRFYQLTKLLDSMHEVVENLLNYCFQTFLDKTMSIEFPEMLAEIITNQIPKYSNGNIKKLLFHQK
Summary of the method: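 GR-bla HeLa cells (beta-lactamase reporter under glucocorticoid response element) were plated 4 h at 37 C/5% CO2, given compounds in DMSO, and incubated 18 h at 37 C. LiveBLAzer B/G FRET substrate was added for 2 h at room temperature, then fluorescence intensity read.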

[20] = target: Glucocorticoid receptor (Homo sapiens) (UniProt P04150); test: qHTS assay to identify small molecule antagonists of the glucocorticoid receptor (GR) signaling pathway (AID 720692; active = well fitted inhibition curve with a large enough effect in the signal ratio in the repeat runs, not every such curve was filed as active; the % refers to the signal ratio)
Summary of the method: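 GR-bla HeLa cells (beta-lactamase reporter under glucocorticoid response element) were pre-plated 4 h at 37 C, treated with compounds plus 5 nM dexamethasone (final) for 18 h, then read by LiveBLAzer B/G FRET fluorescence after 2 h.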

[21] = qHTS assay for identifying genotoxic compounds that show differential cytotoxicity against isogenic chicken DT40 cell lines with known DNA damage response pathways - wild type cell line (AID 743012); note: nearly all actives have a fitted effect of over 60% in size
Summary of the method: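 Parental DNA repair-proficient DT40 cells, 300 per well, were pre-incubated ~0.5 h at 37 C/5% CO2, pin-dosed with compounds in DMSO, then incubated 40 h. Viability was read as CellTiter-Glo luminescence after 30 min at room temperature.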

[22] = qHTS assay for identifying genotoxic compounds that show differential cytotoxicity against isogenic chicken DT40 cell lines with known DNA damage response pathways - Rev3 mutant cell line (AID 743014); note: nearly all actives have a fitted effect of over 55% in size
[23] = qHTS assay for identifying genotoxic compounds that show differential cytotoxicity against isogenic chicken DT40 cell lines with known DNA damage response pathways - Rad54/Ku70 mutant cell line (AID 743015); note: nearly all actives have a fitted effect of over 60% in size
[24] = qHTS assay to identify small molecule antagonists of the androgen receptor (AR) signaling pathway - cell viability counter screen (AID 743033; note: nearly all actives have a fitted effect of over 45% in size)
[25] = qHTS assay to identify small molecule antagonists of the androgen receptor (AR) signaling pathway using the MDA cell line - cell viability counter screen (AID 743041; note: nearly all actives have a fitted effect of over 45% in size)
Summary of the method: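 Cells were plated at 3,000 per well and left 5 h. Compounds in DMSO were then pinned in, followed by R1881. After 16 h at 37C, CellTiter-Fluor fluorescence gave viability.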

[26] = qHTS assay to identify small molecule antagonists of the thyroid receptor (TR) signaling pathway - cell viability counter screen (AID 743064); note: nearly all actives have a fitted effect of over 50% in size
Summary of the method: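 In rat pituitary GH3.TRE-Luc reporter cells co-exposed to compound and 1 nM T3 for 23.5 h, cytotoxicity was assessed with CellTiter-Fluor in the same wells, read by fluorescence.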

[27] = qHTS assay to identify small molecule antagonists of the thyroid receptor (TR) signaling pathway (AID 743065); note: series mostly up to about 70 µM; nearly all actives have a fitted effect of over 55% in size
Summary of the method: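 Antagonism measured as loss of luciferase signal in GH3 cells stably carrying a TRE-luciferase reporter, co-treated with compound and T3 (1 nM final) for 23.5 h at 37 C. Viability was read in the same well by CellTiter-Fluor.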

[28] = tested on: thyroid hormone receptor (rat, GH3 cells); test: qHTS assay to identify small molecule agonists of the thyroid receptor (TR) signaling pathway (AID 743066; calls by dose curve)
[29] = target: Estrogen receptor (Homo sapiens) (UniProt P03372); test: qHTS assay to identify small molecule antagonists of the estrogen receptor alpha (ER-alpha) signaling pathway (AID 743069; active = well fitted curve in the direction sought with a large enough effect in the signal ratio in the repeat runs, not every such curve was filed as active; the % refers to the signal ratio)
Chain of Estrogen receptor (Homo sapiens) (P03372 whole entry, looked up): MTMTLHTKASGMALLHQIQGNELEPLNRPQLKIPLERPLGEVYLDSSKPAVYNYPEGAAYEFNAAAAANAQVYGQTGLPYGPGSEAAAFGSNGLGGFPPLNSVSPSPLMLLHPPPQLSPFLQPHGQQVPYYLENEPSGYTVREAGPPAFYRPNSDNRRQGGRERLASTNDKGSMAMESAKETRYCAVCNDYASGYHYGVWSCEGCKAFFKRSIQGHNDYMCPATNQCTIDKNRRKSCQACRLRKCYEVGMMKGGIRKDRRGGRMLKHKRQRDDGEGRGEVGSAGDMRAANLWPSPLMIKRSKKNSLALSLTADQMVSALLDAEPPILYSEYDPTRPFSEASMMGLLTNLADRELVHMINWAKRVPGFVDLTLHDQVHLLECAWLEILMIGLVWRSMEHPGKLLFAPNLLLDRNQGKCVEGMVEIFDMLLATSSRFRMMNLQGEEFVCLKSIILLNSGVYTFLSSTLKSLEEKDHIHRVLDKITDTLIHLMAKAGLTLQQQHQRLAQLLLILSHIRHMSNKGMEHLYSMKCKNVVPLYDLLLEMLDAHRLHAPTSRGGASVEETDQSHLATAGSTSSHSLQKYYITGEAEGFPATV
Summary of the method: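 ER-alpha-UAS-bla GripTite HEK293 line; 2% charcoal-stripped FBS overnight; plated, 4 hr 37C/5% CO2; cpd in DMSO + 17beta-estradiol, 18 hr 37C; LiveBLAzer B/G FRET substrate 2 hr RT; fluorescence intensity.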

[30] = qHTS assay to identify small molecule antagonists of the estrogen receptor alpha (ER-alpha) signaling pathway - cell viability counter screen (AID 743074; calls by dose curve;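 note: HEK293 cells carrying ER-alpha-UAS-bla reporter stimulated with 17beta-estradiol; nearly all actives have a fitted effect of over 45% in size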)
[31] = target: Estrogen receptor (Homo sapiens) (UniProt P03372); test: qHTS assay to identify small molecule agonists of the estrogen receptor alpha (ER-alpha) signaling pathway (AID 743075; calls by dose curve;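 note: HEK293 GripTite cells with ER-alpha and UAS-driven beta-lactamase reporter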)
[32] = target: Estrogen receptor (Homo sapiens) (UniProt P03372); test: qHTS assay to identify small molecule agonists of the estrogen receptor alpha (ER-alpha) signaling pathway using the BG1 cell line (AID 743079); note: nearly all actives have a fitted effect of over 20% in size
[33] = qHTS assay to identify small molecule antagonists of the estrogen receptor alpha (ER-alpha) signaling pathway using the BG1 cell line (AID 743080; calls by dose curve;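 note: BG1 cells stimulated with 17beta-estradiol alongside compound; series mostly up to about 70 µM; nearly all actives have a fitted effect of over 25% in size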)
Summary of the method: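 BG1-Luc-4E2 cells (endogenous full-length ER-alpha, 4xERE luciferase) hormone-starved 5 days in charcoal-stripped FBS, plated 4,000/well for 24 h, then compound plus 17beta-estradiol for 21.5 h at 37 C; ONE-Glo luminescence read.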

[34] = qHTS assay to identify small molecule antagonists of the estrogen receptor alpha (ER-alpha) signaling pathway using the BG1 cell line - cell viability counter screen (AID 743081);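 note: compound given together with 17beta-estradiol as the ER stimulus; series mostly up to about 70 µM; nearly all actives have a fitted effect of over 45% in size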
Aromatase (Homo sapiens) = Aromatase (Homo sapiens) (UniProt P11511); test: qHTS assay to identify aromatase inhibitors (AID 743083); note: series mostly up to about 70 µM; nearly all actives have a fitted effect of over 55% in size
Chain of Aromatase (Homo sapiens) (P11511 whole entry, looked up): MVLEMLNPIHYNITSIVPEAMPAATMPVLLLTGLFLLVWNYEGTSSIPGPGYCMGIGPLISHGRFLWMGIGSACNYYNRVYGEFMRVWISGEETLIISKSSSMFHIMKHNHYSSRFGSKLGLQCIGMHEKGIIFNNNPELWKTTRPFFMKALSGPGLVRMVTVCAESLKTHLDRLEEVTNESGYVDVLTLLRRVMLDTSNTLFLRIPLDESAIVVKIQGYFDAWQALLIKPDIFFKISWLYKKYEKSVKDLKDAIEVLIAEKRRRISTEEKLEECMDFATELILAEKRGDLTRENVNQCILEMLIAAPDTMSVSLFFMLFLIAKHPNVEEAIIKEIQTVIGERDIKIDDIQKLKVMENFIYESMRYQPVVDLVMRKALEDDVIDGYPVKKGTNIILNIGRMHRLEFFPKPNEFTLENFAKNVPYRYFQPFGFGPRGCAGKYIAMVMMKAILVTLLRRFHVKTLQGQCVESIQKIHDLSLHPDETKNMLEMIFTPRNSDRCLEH

[35] = qHTS assay to identify aromatase inhibitors - cell viability counter screen (AID 743084);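 note: cells stimulated with testosterone during compound exposure; nearly all actives have a fitted effect of over 55% in size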
[36] = target: Aryl hydrocarbon receptor (Homo sapiens) (UniProt P35869); test: qHTS assay to identify small molecule that activate the aryl hydrocarbon receptor (AhR) signaling pathway (AID 743085);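 note: HG2L7.5c1 human HepG2 liver cells with stably integrated DRE-driven firefly reporter; series mostly up to about 70 µM; nearly all actives have a fitted effect of over 15% in size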
Chain of Aryl hydrocarbon receptor (Homo sapiens) (P35869 whole entry, looked up): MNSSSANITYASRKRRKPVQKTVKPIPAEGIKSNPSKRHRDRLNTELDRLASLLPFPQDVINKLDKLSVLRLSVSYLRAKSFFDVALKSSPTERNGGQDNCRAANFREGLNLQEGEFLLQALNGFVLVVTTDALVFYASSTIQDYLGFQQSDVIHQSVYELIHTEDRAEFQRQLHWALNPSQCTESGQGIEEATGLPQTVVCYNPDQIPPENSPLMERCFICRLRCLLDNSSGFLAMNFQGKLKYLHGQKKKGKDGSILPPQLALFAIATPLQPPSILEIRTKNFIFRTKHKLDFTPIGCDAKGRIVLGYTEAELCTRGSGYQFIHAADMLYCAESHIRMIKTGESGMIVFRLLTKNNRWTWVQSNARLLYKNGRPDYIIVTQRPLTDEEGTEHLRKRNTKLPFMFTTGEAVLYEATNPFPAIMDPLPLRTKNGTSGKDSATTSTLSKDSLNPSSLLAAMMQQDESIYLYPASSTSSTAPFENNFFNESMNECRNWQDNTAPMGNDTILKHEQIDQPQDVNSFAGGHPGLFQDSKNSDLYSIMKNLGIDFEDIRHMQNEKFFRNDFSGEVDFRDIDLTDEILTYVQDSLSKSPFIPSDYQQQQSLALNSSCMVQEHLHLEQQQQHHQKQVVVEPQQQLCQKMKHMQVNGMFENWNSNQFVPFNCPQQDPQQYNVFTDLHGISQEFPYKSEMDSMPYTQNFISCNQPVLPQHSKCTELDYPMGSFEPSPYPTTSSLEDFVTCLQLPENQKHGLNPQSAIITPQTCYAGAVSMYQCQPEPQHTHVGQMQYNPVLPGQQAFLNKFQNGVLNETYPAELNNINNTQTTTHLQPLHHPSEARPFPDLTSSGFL
Summary of the method: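 AhR agonist activity is inferred from enhanced light output of a DRE-controlled firefly luciferase reporter in HepG2 cells, measured with ONE-Glo following 24 h treatment at 37C.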

[37] = qHTS assay to identify small molecule that activate the aryl hydrocarbon receptor (AhR) signaling pathway - cell viability counter screen (AID 743086)
Summary of the method: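 Cytotoxicity counter screen: CellTiter-Fluor signal (30 min, 37 C) in 4000 HepG2 cells/well carrying the DRE-luciferase reporter, following 24 h compound exposure at 37 C.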

[38] = target: Peroxisome proliferator-activated receptor gamma (Homo sapiens) (UniProt P37231); test: qHTS assay to identify small molecule agonists of the peroxisome proliferator-activated receptor gamma (PPARg) signaling pathway (AID 743094; active = well fitted activation curve with a large enough effect in the signal ratio in the repeat runs, not every such curve was filed as active; the % refers to the signal ratio)
Chain of Peroxisome proliferator-activated receptor gamma (Homo sapiens) (P37231 whole entry, looked up): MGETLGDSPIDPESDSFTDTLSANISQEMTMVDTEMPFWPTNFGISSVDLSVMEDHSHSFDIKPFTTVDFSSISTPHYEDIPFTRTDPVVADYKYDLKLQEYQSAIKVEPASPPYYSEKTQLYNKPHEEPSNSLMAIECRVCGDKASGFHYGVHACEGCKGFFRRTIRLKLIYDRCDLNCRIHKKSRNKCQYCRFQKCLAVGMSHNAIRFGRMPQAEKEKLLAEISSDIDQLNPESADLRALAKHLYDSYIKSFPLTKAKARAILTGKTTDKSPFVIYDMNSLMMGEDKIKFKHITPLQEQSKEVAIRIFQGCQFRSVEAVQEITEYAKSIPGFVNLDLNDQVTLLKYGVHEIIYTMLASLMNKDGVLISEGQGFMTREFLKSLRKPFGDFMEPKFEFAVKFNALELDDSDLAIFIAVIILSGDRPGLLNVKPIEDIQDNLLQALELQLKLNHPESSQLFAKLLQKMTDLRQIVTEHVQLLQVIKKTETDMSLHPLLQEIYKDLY
Summary of the method: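 GeneBLAzer PPARg UAS-bla HEK293H cells carrying a stably integrated beta-lactamase reporter were pre-incubated 5 h at 37C, then exposed to compounds in DMSO for 17 h at 37C; LiveBLAzer B/G FRET substrate was added for 1 h at room temperature and fluorescence read.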

[39] = target: Acetylcholinesterase (Homo sapiens) (UniProt P22303); test: Acetylcholinesterase (AChE) small molecule antagonists: enzyme-based qHTS assay (AID 1347397; calls by dose curve; note: nearly all actives have a fitted effect of over 55% in size); details: Potency: AChE enzyme activity inhibition; outcome: AChE enzyme activity inhibition
Chain of Acetylcholinesterase (Homo sapiens) (P22303 whole entry, looked up): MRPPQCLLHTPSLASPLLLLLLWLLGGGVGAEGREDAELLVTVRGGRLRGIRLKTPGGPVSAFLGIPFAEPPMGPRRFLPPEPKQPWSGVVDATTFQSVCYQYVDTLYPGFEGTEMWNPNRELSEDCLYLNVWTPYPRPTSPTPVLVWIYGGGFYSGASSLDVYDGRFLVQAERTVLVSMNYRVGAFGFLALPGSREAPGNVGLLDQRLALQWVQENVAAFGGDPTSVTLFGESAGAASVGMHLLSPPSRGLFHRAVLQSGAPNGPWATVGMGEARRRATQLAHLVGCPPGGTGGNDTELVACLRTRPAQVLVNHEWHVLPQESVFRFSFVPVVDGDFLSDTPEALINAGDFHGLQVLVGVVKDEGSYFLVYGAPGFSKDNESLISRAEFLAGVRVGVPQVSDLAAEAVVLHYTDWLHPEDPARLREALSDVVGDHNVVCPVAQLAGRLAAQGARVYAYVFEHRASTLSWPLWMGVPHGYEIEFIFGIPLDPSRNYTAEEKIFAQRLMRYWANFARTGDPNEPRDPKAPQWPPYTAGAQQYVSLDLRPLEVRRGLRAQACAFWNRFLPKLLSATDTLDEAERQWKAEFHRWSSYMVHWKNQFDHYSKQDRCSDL
Summary of the method: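 rhAChE 50 mU/mL (dispensed) + cpd or DMSO, 30 min RT; add DTNB/acetylthiocholine cocktail, 10 min RT; colorimetric thiocholine readout. qHTS, 1536-well format.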

[40] = target: Acetylcholinesterase (Homo sapiens) (UniProt P22303); test: Acetylcholinesterase (AChE) small molecule antagonists: fluorescence cell-based qHTS assay (AID 1347398; calls by dose curve; note: nearly all actives have a fitted effect of over 50% in size); details: Potency: AChE activity; outcome: AChE activity
Summary of the method: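 Read-out is Thiolite Green fluorescence at Ex/Em = 490/520 nm, formed by reaction with thiocholine released when cellular AChE in SH-SY5Y cells hydrolyzes acetylthiocholine. Compounds were preincubated 30 min at 37 C before substrate.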

[41] = target: Acetylcholinesterase (Homo sapiens) (UniProt P22303); test: Acetylcholinesterase (AChE) small molecule antagonists: enzyme-based qHTS assay with human liver microsomes (AID 1347399; calls by dose curve; note: nearly all actives have a fitted effect of over 60% in size); details: Potency: qHTS inhibition; outcome: qHTS inhibition
Summary of the method: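 Recombinant human AChE (50 mU/mL in the enzyme mix) and human liver microsomes (0.25 mg/mL final) were preincubated with compound and NADPH (0.25 mg/mL final) for 30 min at 37 C. Acetylthiocholine/DTNB was then added; thiocholine was read colorimetrically after 10 min at room temperature.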

[42] = qHTS assay to identify small molecule antagonists of the glucocorticoid receptor (GR) signaling pathway - cell viability counter screen (AID 720693); note: nearly all actives have a fitted effect of over 55% in size

Measured: Potency

CN1C(=O)CC(=O)N(c2ccccc2)c2cc(Cl)ccc21
inactive: [1] | [2] | [3] | [4] | [5] | [6] | [7] | [8] | [9] | [10] | [11] | [12] | [13] | [14] | [15] | [16] | [17] | [18] | [19] | [20] | [21] | [22] | [23] | [24] | [25] | [26] | [27] | [28] | [29] | [30] | [31] | [32] | [33] | [34] | Aromatase (Homo sapiens) | [35] | [36] | [37] | [38]

C=CC(C)CCC=C(C)C (stereo not drawn)
inactive: [39] | [40] | [41]

CN[C@]1(c2ccccc2Cl)CCCCC1=O
inactive: [1] | [2] | [3] | [4] | [5] | [6] | [7] | [8] | [10] | [11] | [12] | [13] | [14] | [15] | [16] | [17] | [18] | [19] | [20] | [42] | [21] | [22] | [23] | [24] | [25] | [26] | [27] | [28] | [29] | [31] | [32] | [33] | [34] | Aromatase (Homo sapiens) | [35] | [36] | [37] | [38]

CC(=O)OCc1ccccc1
inactive: [39] | [40] | [41]
